This is part of a sample that, as a whole, favours compounds with a hit. Of some 83,000 tested, about 20% had one in any assay.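 96-well plates, one dose, 48 hours. Percent growth reported; active if below 10.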 A number with no mark means an inactive call. Active and inactive are the calls of the source.

Test systems include NCI-H23 lung; NCI-H226 lung; NCI-H322M lung; HOP-62 NSCLC; NCI-H460 lung; HOP-92 NSCLC; NCI-H522 lung; A549/ATCC NSCLC; 786-0 renal; COLO 205 colon; DU-145 prostate; K-562 leukemia; MALME-3M melanoma; MDA-MB-231 breast; RXF 393 renal; SF-268 CNS; SF-295 CNS; SF-539 CNS; UACC-257 melanoma; M14 melanoma.
Common to all, as to assay: NCI-60 one-dose screen, 48 h (100 = growth as untreated, 0 = no growth, -100 = all killed)
Conditions in all cases: 10 µM unless noted

For the compound `CN1CCN(Cn2nc(-c3cc(Cl)cc(Cl)c3Cl)oc2=S)CC1`, the growth in the experiment on NCI-H23 lung was 90%; in the experiment with NCI-H226 lung, 96%; in the experiment on NCI-H322M lung it was 101%; in the experiment on HOP-62 NSCLC it was 93.9%; in the experiment on NCI-H460 lung it was 102%; in the experiment with HOP-92 NSCLC, 119%. Also, the growth in the experiment with NCI-H522 lung is 91.1%; with A549/ATCC NSCLC it was 104%; with 786-0 renal, 94.5%; in the experiment on COLO 205 colon, 110%; with DU-145 prostate, 108%; in the experiment with K-562 leukemia, 68.8%. Further, the growth in the experiment on MALME-3M melanoma is 101%; in the experiment on MDA-MB-231 breast, 94.4%; in the experiment with RXF 393 renal, 99.5%; with SF-268 CNS, 109%; in the experiment on SF-295 CNS it was 87.7%; in the experiment on SF-539 CNS, 106%. Further, the growth with UACC-257 melanoma is 77.8%; in the experiment on M14 melanoma, 107%.
`Cc1ccc(-c2nn(CC(=O)N3CCOCC3)c(N)c2C#N)cc1`: the growth was 100% in the experiment on NCI-H23 lung; 102% in the experiment on NCI-H226 lung; 110% with NCI-H322M lung; 108% in the experiment on HOP-62 NSCLC; 106% in the experiment with NCI-H460 lung; 111% in the experiment with HOP-92 NSCLC. Further, the growth is 101% in the experiment on NCI-H522 lung; 95.8% with A549/ATCC NSCLC; 100% with 786-0 renal; 122% in the experiment on COLO 205 colon; 111% in the experiment with DU-145 prostate; 99.8% in the experiment on K-562 leukemia. For the same compound, the growth was 104% in the experiment with MALME-3M melanoma; 108% in the experiment on MDA-MB-231 breast; 110% with RXF 393 renal; 99% in the experiment with SF-268 CNS; 102% with SF-295 CNS; 99.2% in the experiment on SF-539 CNS. Moreover, the values for the growth in the experiment on UACC-257 melanoma and with M14 melanoma were 107% and 104%, respectively.
In the case of `O=C(Oc1ccccc1)c1cc(O)c(O)c(O)c1`, the growth was 72.3% in the experiment on NCI-H23 lung; 89.8% in the experiment with NCI-H226 lung; 54.8% in the experiment on NCI-H322M lung; 54.9% in the experiment with HOP-62 NSCLC; 28% in the experiment on NCI-H460 lung; 79.6% in the experiment with HOP-92 NSCLC. Further, the growth in the experiment with NCI-H522 lung is 53.3%; with A549/ATCC NSCLC, 68.9%; with 786-0 renal it was 55%; in the experiment with COLO 205 colon it was 99.2%; in the experiment on DU-145 prostate, 76.2%; in the experiment with K-562 leukemia it was 50.8%. Further, the growth with MALME-3M melanoma is 88%; with MDA-MB-231 breast it was 63.4%; in the experiment on RXF 393 renal it was 110%; in the experiment on SF-268 CNS, 59.7%; with SF-295 CNS, 73.5%; with SF-539 CNS, 54%. The growth with UACC-257 melanoma is 112%; in the experiment on M14 melanoma it was 68.4%.
With `NCCCCCNc1noc(Cc2c[nH]c3cc(Br)ccc23)n1`, the growth in the experiment on NCI-H23 lung is 30.9%; in the experiment on NCI-H226 lung it was 61%; in the experiment with NCI-H322M lung, 33.4%; in the experiment with HOP-62 NSCLC it was 21.6%; in the experiment on NCI-H460 lung, 12.8%; in the experiment on HOP-92 NSCLC, 19.7%. The growth with NCI-H522 lung was -38.3% (active); in the experiment on A549/ATCC NSCLC, 24.6%; in the experiment with 786-0 renal, 43.2%; in the experiment on COLO 205 colon, -0.719% (active); in the experiment with DU-145 prostate, 2.36% (active); in the experiment on K-562 leukemia it was 14.3%. In addition, the growth with MALME-3M melanoma was 13.5%; with MDA-MB-231 breast, 51.2%; in the experiment with RXF 393 renal, -11.5% (active); with SF-268 CNS, 54.1%; in the experiment with SF-295 CNS, 7.26% (active); with SF-539 CNS it was -23% (active). Moreover, the values for the growth in the experiment with UACC-257 melanoma and with M14 melanoma were 54.8% and -26.3% (active), respectively.
Consider `C[C@H]1c2ccccc2CN1CCCOc1cc2c(cc1OCC1CC1)C1(CCCC1)C(N)=N2`, for which the growth in the experiment with NCI-H23 lung is 67.2%; with NCI-H226 lung, 53.1%; in the experiment with NCI-H322M lung it was 89.7%; with HOP-62 NSCLC, 82%; in the experiment with NCI-H460 lung, 38.5%; in the experiment with HOP-92 NSCLC, 23.2%. Also, the growth with NCI-H522 lung was 73.7%; with A549/ATCC NSCLC, 74.1%; in the experiment on 786-0 renal, 56.4%; in the experiment with COLO 205 colon it was -66.4% (active); in the experiment on DU-145 prostate, 75.6%; in the experiment with K-562 leukemia it was 2.69% (active). For the same compound, the growth was -84.7% (active) in the experiment with MALME-3M melanoma; 34.5% with MDA-MB-231 breast; 34.2% in the experiment on RXF 393 renal; 70.6% in the experiment with SF-268 CNS; 55.3% in the experiment with SF-295 CNS; 48.1% in the experiment with SF-539 CNS. In addition, the figures for the growth in the experiment with UACC-257 melanoma and in the experiment with M14 melanoma were -68.1% (active) and -70.4% (active), respectively.
For the compound `Cc1c2ccncc2c(C)c2c1c1ccccc1n2CCCCCC(=O)O`, the growth is 84.7% in the experiment on NCI-H23 lung; 75.6% in the experiment on NCI-H226 lung; 96.1% in the experiment on NCI-H322M lung; 83% in the experiment on HOP-62 NSCLC; 97.1% in the experiment on NCI-H460 lung; 80.6% in the experiment with HOP-92 NSCLC. In addition, the growth was 101% in the experiment with NCI-H522 lung; 89.8% in the experiment on A549/ATCC NSCLC; 103% in the experiment on 786-0 renal; 109% with COLO 205 colon; 104% in the experiment with DU-145 prostate; 92.5% with K-562 leukemia. Further, the growth was 108% in the experiment on MALME-3M melanoma; 81.2% in the experiment on MDA-MB-231 breast; 93.2% with RXF 393 renal; 86.6% in the experiment with SF-268 CNS; 95.3% in the experiment with SF-295 CNS; 90.2% in the experiment on SF-539 CNS. The growth in the experiment on UACC-257 melanoma is 106%; in the experiment with M14 melanoma, 103%.
Turning to `COc1cccc(CNc2nnc(C)c(C)n2)c1O`, the growth was 96.5% with NCI-H23 lung; 89.1% in the experiment on NCI-H226 lung; 108% in the experiment with NCI-H322M lung; 95.6% in the experiment with HOP-62 NSCLC; 102% in the experiment on NCI-H460 lung; 81.2% in the experiment with HOP-92 NSCLC. Further, the growth in the experiment with NCI-H522 lung is 90.7%; in the experiment on A549/ATCC NSCLC, 93.7%; with 786-0 renal, 104%; with COLO 205 colon, 109%; in the experiment on DU-145 prostate, 108%; in the experiment on K-562 leukemia, 102%. The growth with MALME-3M melanoma is 108%; in the experiment with MDA-MB-231 breast it was 96.3%; in the experiment with RXF 393 renal, 123%; in the experiment on SF-268 CNS, 100%; in the experiment with SF-295 CNS, 97%; with SF-539 CNS, 99.7%. For the same compound, the growth was 95% with UACC-257 melanoma and 101% with M14 melanoma.
With `O=C1C=CC2(O)OC(c3ccccc3)CC(=O)C2=C1O` (stereo not given), the growth in the experiment with NCI-H23 lung was 79.2%; in the experiment with NCI-H226 lung, 99.7%; with NCI-H322M lung it was 90%; with HOP-62 NSCLC, 86.5%; in the experiment with NCI-H460 lung, 93.6%; with HOP-92 NSCLC it was 93.8%. The growth was -17% (active) in the experiment on NCI-H522 lung; 85.6% with A549/ATCC NSCLC; 93.6% in the experiment on 786-0 renal; 118% in the experiment with COLO 205 colon; 15.7% in the experiment with DU-145 prostate; 72.6% with K-562 leukemia. Further, the growth is 95.7% with MALME-3M melanoma; 73.2% in the experiment on MDA-MB-231 breast; 94% in the experiment on RXF 393 renal; 40.4% with SF-268 CNS; 107% with SF-295 CNS; 86.1% with SF-539 CNS. Moreover, the values for the growth in the experiment with UACC-257 melanoma and in the experiment with M14 melanoma were 87.9% and 90.3%, respectively.

(Values after PubChem BioAssay (NCI).)
